Here are results for 23 compounds from PubChem BioAssay (NCATS).

Inconclusive results are not listed. Entries that show only a call come without a potency. Activity calls are given as the source filed them. Calls come from the whole dose curve; as a rule, active = well fitted inhibition curve with a large enough effect; inconclusive = small, poorly fitted or top-dose-only effect, or effect the other way; inactive = flat fitted curve, though single readings scatter.

Chain of ATP-dependent 6-phosphofructokinase (Trypanosoma brucei brucei) (O15648 whole entry, looked up): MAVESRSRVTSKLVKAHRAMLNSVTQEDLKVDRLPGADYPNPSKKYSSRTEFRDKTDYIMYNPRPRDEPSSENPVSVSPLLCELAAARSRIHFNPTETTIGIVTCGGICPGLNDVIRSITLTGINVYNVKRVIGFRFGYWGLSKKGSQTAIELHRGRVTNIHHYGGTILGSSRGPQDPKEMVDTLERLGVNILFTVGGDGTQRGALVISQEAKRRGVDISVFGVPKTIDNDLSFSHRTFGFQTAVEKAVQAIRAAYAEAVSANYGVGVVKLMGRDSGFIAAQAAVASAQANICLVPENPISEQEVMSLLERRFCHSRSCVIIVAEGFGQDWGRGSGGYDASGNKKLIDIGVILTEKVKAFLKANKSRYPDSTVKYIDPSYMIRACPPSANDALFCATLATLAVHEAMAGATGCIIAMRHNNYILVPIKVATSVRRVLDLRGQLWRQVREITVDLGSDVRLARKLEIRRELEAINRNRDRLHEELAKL

This assay deals with ATP-dependent 6-phosphofructokinase (Trypanosoma brucei brucei) (UniProt O15648). The assay is described as follows: qHTS Assay to Find Inhibitors of T. brucei phosphofructokinase: hit validation (AID 492961).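 Note: luminescence reports ADP formed as PFK phosphorylates fructose-6-phosphate with ATP.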 The conditions noted are these: T. brucei PFK, ADP-Glo luminescence; series mostly up to 51.4 µM. A digest of the protocol:
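ADP-Glo luminescence read-out of ADP formed by 1.25 nM PFK from 0.1 mM ATP and 0.5 mM F6P (TEA pH 8.0, 45 min, RT). Compounds titrated; activity normalized to no-enzyme and full-enzyme controls.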
For `c1ccc2ccccc2c1`, the Potency result was “inactive”. As for `CC(=O)N=c1sc(S(N)(=O)=O)nn1C`, the Potency result was “inactive”. For `C[C@]12CCC(=O)C[C@@H]1CC[C@@H]1[C@@H]2CC[C@]2(C)C=CC[C@@H]12` the value was “inactive”.

On to `COc1ccc2c(=O)c(C)c(-c3ccccc3)oc2c1CN(C)C`, for which the Potency result is “inactive”. For `CCCCC(CC)COS(=O)(=O)O` (stereo not drawn) the value was “inactive”. For `CCCCCCOC(=O)c1cccnc1` the value was “inactive”; for `CC(C)O`, “inactive”; for `O=C1c2ccccc2C(=O)c2c1ccc(O)c2O`, “inactive”.

For the compound `CC(C)(CO)[C@@H](O)C(=O)NCCC(=O)NCCSSCCNC(=O)CCNC(=O)[C@H](O)C(C)(C)CO`, the Potency result is “inactive”. Under `CCN(CC)CCOC(=O)c1cccnc1` stands “inactive”; under `CN(C)CCC=C1c2ccccc2C(C)(C)c2ccccc21`, “inactive”. For `CC1(C)S[C@@H]2[C@H](NC(=O)C3(N)CCCCC3)C(=O)N2[C@H]1C(=O)O` the value was “inactive”; for `CC(=O)Oc1cc(C(F)(F)F)ccc1C(=O)O`, “inactive”. For `CC(C)CCCCCCc1ccc(O)cc1` the value was “inactive”; for `CC(O)CN(C)C` (stereo not drawn), “inactive”; for `Cc1nc(NS(=O)(=O)c2ccc(N)cc2)nc(C)c1Br`, “inactive”. On to `CC(CNC(=O)c1cccnc1)NC(=O)c1cccnc1` (stereo not drawn), for which the Potency result was “inactive”. Under `CN1CCCC(CN2c3ccccc3Sc3ccccc32)C1` (stereo not drawn) stands “inactive”; under `CC(=O)Nc1ccc(OC(C)=O)cc1`, “inactive”; under `COC(=O)CC[C@H](N)C(=O)O`, “inactive”.

Consider `[O-][N+](=Nc1ccccc1)c1ccccc1`, for which the Potency entry is “inactive”. Under `CCCc1nc(C(C)(C)O)c(C(=O)OCc2oc(=O)oc2C)n1Cc1ccc(-c2ccccc2-c2nn[nH]n2)cc1` stands “inactive”.

As for `CC(C)c1ncc([N+](=O)[O-])n1C`, the Potency entry was “inactive”.
